Source: the supplement of paper PMC6555819

Tested on: VDR:RXRa (NR concentration 270 nM, RXRa partner concentration 90 nM)
Test: PBM binding z-score (relative to random genomic background probes); higher = stronger binding; sequences stand for … in GC…GCGATTGACAGCGTAGAATGAAGG
Procedure: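 Protein-binding microarray (Agilent 4x180K custom design, double-stranded 60-nt probes: 5' GC cap, 34-nt variable region, 24-nt constant primer region; full probe sequence given). Purified or IVT nuclear receptor:RXRα heterodimers (3:1 NR:RXRα, mostly 270:90 nM) or homodimers were incubated for 1 h in PBS with 2% milk and no ligand, then detected with Alexa488 antibodies. Fluorescence from o1-orientation probes (~5 replicates averaged) was converted to z-scores against 500 random hg19 background probes. Variable regions are seed direct-repeat (DR0–DR5) sites, all their single-nucleotide variants and half-site ablations.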

First: CAAACTGGGTCACGAAAGGTCAAAGTCGAATGAC
Second: TGAATGAGGTTAAAGATCAGGGGACGTGGCGTCG
The PBM binding z-score of the first is higher: 6.96 for the first, 1.88 for the second.

Going from CCTACTGGGCCACGAAAGGTCATTGAATCAGTGA to CGAACTAGATCAAGGACAGTGAATCTCCGCACGC, the PBM binding z-score falls from 4.14 to -0.37.

Compared with TAGCCTAGGTCAGATCGGGCCGGTATACGCTATA, CGTCCAAGGTCAGCAGGTCAGTGGAAGCGACGTG is higher in PBM binding z-score: 0.236 for the first, 3.82 for the second.

Compared with TCAGATAGGTAATACAGGTGAAAGTCGGCATCTA, TCTAGCAGGCCAGCGGGTCACTCAAGAGGTACGG is lower in PBM binding z-score: 0.887 for the first, 0.435 for the second.

First: TCATTTAGGTAAAAGGTGAAAGTCGGTGTGGTAA
Second: CAAACTAGGTCGCAGAGGTCAAAGTCCGTGCGTA
The PBM binding z-score of the first is lower: 1.4 for the first, 7.14 for the second.

Compared with CAGCCTGGGTCAGGGCCAGTATAGGAGGAACGTT, ATATGTATGTTATCGGGTCATTCAGTTTGCGCAT is higher in PBM binding z-score: 0.152 for the first, 4.9 for the second.

Compared with GCTTGTTGATCAAGGTTAAGAAAGACTAAGCTAA, TCGAGTAGGTTAGGGGCATTTAGAATGGCGTCGA is higher in PBM binding z-score: 0.122 for the first, 0.556 for the second.

Going from GCTTGTAGATCAAGGTTTAGAAAGACTAAGCTAA to TGAATGAGTTTATAAGATCAGGGAACGTTGCAAA, the PBM binding z-score rises from -0.245 to 1.26.

Compared with TGACTGAGGTTATAAGATCAGGGAACGTTGCAAA, TAGCCCAGGTCATGCGGGCCAGTATAGTGTCGGC is higher in PBM binding z-score: 0.798 for the first, 3.7 for the second.

First: AATACAGGGTCATCGTAGGCCAGAGAACGCACAG
Second: CGGACTAGGTCAGAACAGGACAGTGAAGGATGAT
The PBM binding z-score of the first is higher: 5.24 for the first, 0.538 for the second.

Compared with CCTAGCAGGCCAGGCTCACTCAAGCATTTCGCTT, TCGAGTAGGATACCAATGGGGCATTCAGCTTTCT is higher in PBM binding z-score: -0.772 for the first, -0.497 for the second.

First: ATCGGAAGGTCGTGAGGTGAGTATACAGAAAGGC
Second: CCAGACAGGTGAGAAGGTAACGCAGCCTCGATTA
The PBM binding z-score of the first is higher: 2.1 for the first, -0.101 for the second.

Compared with CAAACAGGGTCAGCTAGGCCAGAGTAGGGACGGC, CCTACTGGGCCATTCAGTGGTCATTGATCATATG is lower in PBM binding z-score: 4.09 for the first, -0.487 for the second.

First: TCTTGTAGATCAACAGGAGGTTGAGAAAGATCGA
Second: ATCTGTAGGTAAGACTCAGTTCAGTGAAGAACGC
The PBM binding z-score of the first is lower: -0.025 for the first, 0.82 for the second.

First: TCGAGTAGGTTAGGGGCATTCCGAATGGCGTCGA
Second: TCAGACAGGTGAAGGTAACACAGGTACGCAGTCG
The PBM binding z-score of the first is lower: 0.256 for the first, 1.05 for the second.

Going from TGGATGAGGTTATAAGATCAGGGAACGTTGCAAA to TAGCCTAGGTCATTCGGGGGCCAGTATAGAAAGC, the PBM binding z-score rises from 1.04 to 3.99.

Compared with CATGCAGGGTCAGCTAGGCCAGAGTAGGGACGGC, TCGAATAGGTTACCAATGGGGCATTCAGCTTTCT is lower in PBM binding z-score: 3.97 for the first, 0.811 for the second.

First: TCCTATAGGTAATACAGGTGAAAGTCGGCATCTA
Second: CCTTACGGGTCAAGGTTATAGTACGGGTGGTACG
The PBM binding z-score of the first is lower: 0.718 for the first, 3.62 for the second.

Going from ACTTACGGGTCAACGAGGTTTTAGCACGCGTATA to CCTGCTAGGCCAATGGTCAGCTAAAGCAGCTCGC, the PBM binding z-score falls from 6.69 to -0.792.

ACTAGCAGGCCAAGTTGGGGTCACTCAAACAAAG and TCTAGTTGCTCAAAGGTCACACACTCGAAATGCG are the same in PBM binding z-score: 4.77 for the first, 4.77 for the second.
